Screen size: about 5,500 compounds; about 2,000 (36%) were called active. Another 18% or so got no clear call; they are omitted. No stated cut-off is given here; in the data, active means normalized growth mostly below about 0.91 (no sharp cut-off); inconclusive means no clear call, values can overlap the other calls; inactive means mostly above about 0.92. The list shows a part of the results.
Assay: chemical genetic growth profiling, strain panel (AID 1159580);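 further: tested at 20 µM; growth read once vehicle control cultures reached saturation at 30 °C; 1 = growth at the plate median or of vehicle wells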
Conditions: S. cerevisiae deletion strains, growth OD
[1] = locus YAR019C, strain CDC15, stronger effect = lower value
[2] = locus YBL105C, strain PKC1, stronger effect = lower value
[3] = locus YBR135W, strain CKS1, stronger effect = lower value
[4] = locus YBR160W, strain CDC28, stronger effect = lower value
[5] = locus YDL017W, strain CDC7, stronger effect = lower value
[6] = locus YDL028C, strain MPS1, stronger effect = lower value
[7] = locus YDL101C, strain DUN1, stronger effect = lower value
[8] = locus YDL108W, strain KIN28, stronger effect = lower value
[9] = locus YDL132W, strain cdc53, stronger effect = lower value
[10] = locus YDL214C, strain PRR2, stronger effect = lower value
[11] = locus YDR052C, strain DBF4, stronger effect = lower value
[12] = locus YDR054C, strain cdc34, stronger effect = lower value
[13] = locus YDR226W, strain ADK1, stronger effect = lower value
[14] = locus YDR477W, strain SNF1, stronger effect = lower value
[15] = locus YER123W, strain YCK3, stronger effect = lower value
[16] = locus YER133W, strain GLC7, stronger effect = lower value
[17] = locus YFL009W, strain cdc4, stronger effect = lower value
[18] = locus YFL029C, strain CAK1, stronger effect = lower value
[19] = locus YFR003C, strain YPI1, stronger effect = lower value
[20] = locus YFR019W, strain FAB1, stronger effect = lower value
[21] = locus YGR040W, strain KSS1, stronger effect = lower value
[22] = locus YGR052W, strain FMP48, stronger effect = lower value
[23] = locus YGR092W, strain DBF2, stronger effect = lower value
[24] = locus YHR030C, strain SLT2, stronger effect = lower value
[25] = locus YHR079C, strain IRE1, stronger effect = lower value
[26] = locus YHR082C, strain KSP1, stronger effect = lower value
[27] = locus YHR205W, strain SCH9, stronger effect = lower value
[28] = locus YIL147C, strain SLN1, stronger effect = lower value
[29] = locus YJL095W, strain BCK1, stronger effect = lower value
[30] = locus YJL157C, strain FAR1, stronger effect = lower value
[31] = locus YJR016C, strain ILV3, stronger effect = lower value
[32] = locus YJR066W, strain TOR1 (second series), stronger effect = lower value
[33] = locus YJR066W, strain TOR1, stronger effect = lower value
[34] = locus YKL048C, strain ELM1, stronger effect = lower value
[35] = locus YKL067W, strain YNK1, stronger effect = lower value
[36] = locus YKL101W, strain HSL1, stronger effect = lower value
[37] = locus YKL203C, strain TOR2, stronger effect = lower value
[38] = locus YLR113W, strain HOG1, stronger effect = lower value
[39] = locus YLR133W, strain CKI1, stronger effect = lower value
[40] = locus YLR403W, strain SFP1, stronger effect = lower value
[41] = locus YML070W, strain DAK1, stronger effect = lower value
[42] = locus YMR001C, strain CDC5, stronger effect = lower value
[43] = locus YMR205C, strain PFK2 (second series), stronger effect = lower value
[44] = locus YNL006W, strain LST8, stronger effect = lower value
[45] = locus YNL020C, strain ARK1, stronger effect = lower value
[46] = locus YNL161W, strain CBK1, stronger effect = lower value
[47] = locus YNL183C, strain NPR1, stronger effect = lower value
[48] = locus YNL207W, strain RIO2, stronger effect = lower value
[49] = locus YNL307C, strain MCK1 (second series), stronger effect = lower value
[50] = locus YOL078W, strain AVO1, stronger effect = lower value
[51] = locus YOL136C, strain PFK27, stronger effect = lower value
[52] = locus YOR061W, strain CKA2, stronger effect = lower value
[53] = locus YOR119C, strain RIO1, stronger effect = lower value
[54] = locus YOR231W, strain MKK1, stronger effect = lower value
[55] = locus YPL031C, strain PHO85, stronger effect = lower value
[56] = locus YPL153C, strain RAD53, stronger effect = lower value
[57] = locus YPL204W, strain HRR25, stronger effect = lower value
[58] = locus YPL209C, strain IPL1, stronger effect = lower value
[59] = locus YPL256C, strain CLN2, stronger effect = lower value
[60] = locus YPR025C, strain CCL1, stronger effect = lower value
[61] = locus YPR106W, strain ISR1, stronger effect = lower value
[62] = locus YPR111W, strain DBF20, stronger effect = lower value
[63] = strain NNK1, stronger effect = lower value
[64] = strain TSCII, stronger effect = lower value

Measured: normalized growth

CCOC(=O)C(NC(C)=O)(Nc1ccc(F)c(Cl)c1)C(F)(F)F (stereo not given)
inactive: [1] 0.992 | [2] 0.995 | [3] 0.983 | locus YBR136W, strain MEC1, stronger effect = lower value 0.997 | [4] 0.991 | [5] 0.992 | [6] 0.995 | [7] 0.982 | [8] 0.997 | [9] 0.991 | [10] 1.01 | [11] 0.99 | [12] 0.997 | [13] 0.985 | [14] 1 | [15] 0.933 | [16] 0.994 | [17] 0.991 | [18] 0.994 | [19] 0.992 | [20] 0.973 | locus YFR028C, strain CDC14, stronger effect = lower value 0.979 | [21] 0.988 | [22] 1.14 | [23] 0.97 | [25] 1.15 | [26] 1.14 | [27] 1.01 | [28] 0.99 | [29] 1.14 | locus YJL128C, strain PBS2, stronger effect = lower value 0.963 | [30] 1.01 | [31] 0.998 | [32] 0.997 | [33] 1.18 | [34] 0.998 | [35] 1 | [36] 1.01 | locus YKL193C, strain SDS22, stronger effect = lower value 0.979 | [37] 1.07 | [38] 1.11 | [39] 1.01 | [40] 1.01 | [41] 0.997 | [42] 0.984 | [43] 0.992 | locus YMR277W, strain FCP1, stronger effect = lower value 0.988 | [44] 0.988 | [45] 1.01 | [46] 0.986 | [47] 1.16 | [48] 1 | locus YNL222W, strain SSU72, stronger effect = lower value 0.989 | [49] 1.01 | [50] 0.981 | [51] 0.999 | [52] 1 | [53] 1 | [54] 1.11 | locus YOR329C, strain SCD5, stronger effect = lower value 0.991 | [55] 1 | [56] 0.993 | [57] 0.996 | [58] 0.988 | [59] 1.12 | [60] 0.986 | [61] 0.99 | [62] 0.997 | [63] 1.01 | [64] 0.986
active: [24] 1.19 [resistant]

CSC(SC)=C(C#N)C(=O)c1ccccc1Cl
inactive: [4] 0.937 | [5] 0.911 | [6] 0.934 | [8] 0.927 | [13] 0.911 | [19] 0.915 | [28] 0.937 | [61] 0.936 | [62] 0.934
active: [1] 0.422 | [2] 0.636 | [3] 0.816 | [7] 0.583 | [9] 0.626 | [10] 0.135 | [11] 0.826 | [12] 0.507 | [14] 0.134 | [15] 0.114 | [16] 0.116 | [17] 0.707 | [18] 0.326 | [20] 0.105 | [21] 0.13 | [22] 0.144 | [23] 0.118 | [24] 0.118 | [25] 0.134 | [26] 0.133 | [27] 0.0151 | [29] 0.119 | [30] 0.121 | [31] 0.863 | [32] 0.105 | [33] 0.105 | [34] 0.182 | [35] 0.163 | [36] 0.153 | [37] 0.0997 | [38] 0.147 | [39] 0.132 | [40] 0.0452 | [41] 0.113 | [42] 0.732 | [43] 0.179 | [44] 0.304 | [45] 0.115 | [46] 0.661 | [47] 0.133 | [48] 0.355 | [49] 0.106 | [50] 0.573 | [51] 0.101 | [52] 0.122 | [53] 0.125 | [54] 0.127 | [55] 0.108 | [56] 0.121 | [57] 0.117 | [58] 0.774 | [59] 0.161 | [60] 0.723 | [63] 0.342 | [64] 0.434
